Activity calls are given as the source filed them. How the calls were made is not given here.
target: L-lactate dehydrogenase (Plasmodium falciparum (isolate CDC / Honduras)) (UniProt Q27743); assay: PfLDH activity inhibition – cell lysate, 3D7 strain, counter-screen for P. falciparum growth inhibition project (AID 2304);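 further: 0% = vehicle and 100% = reference inhibitor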; conditions: P. falciparum 3D7 crude extract, LDH APAD/NBT absorbance; at 2 µM; active compounds read high
Sequence (Q27743 whole entry, looked up): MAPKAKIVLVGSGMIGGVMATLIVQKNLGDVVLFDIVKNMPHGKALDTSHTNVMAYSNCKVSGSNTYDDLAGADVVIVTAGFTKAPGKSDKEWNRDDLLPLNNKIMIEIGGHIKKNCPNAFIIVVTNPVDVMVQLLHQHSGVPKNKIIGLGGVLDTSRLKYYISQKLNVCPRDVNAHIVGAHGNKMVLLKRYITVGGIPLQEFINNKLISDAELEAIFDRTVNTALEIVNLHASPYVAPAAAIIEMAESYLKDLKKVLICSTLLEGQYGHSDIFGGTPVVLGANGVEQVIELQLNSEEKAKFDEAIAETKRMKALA

Compound	inhibition
N#Cc1ccc(N2CCN(Cc3ccc(-c4cccc(-c5nc6ccccc6[nH]5)c4)cc3)CC2)nc1	-1% (inactive)
COc1ccc(CNCc2ccc(-c3cccc(-c4nc5ccc(F)cc5[nH]4)c3)cc2)cc1	3% (inactive)
FC(F)(F)c1ccc2nc(-c3ccc(-c4ccc(CNCCN5CCNCC5)cc4)cc3)[nH]c2c1	-4% (inactive)
Nc1ncc(-c2ccc3[nH]ccc3c2)c2ccc(-c3ccncc3)cc12	-6% (inactive)
Cc1cc(N)c2cc(NC(=O)c3cc4ccccc4s3)ccc2n1	2% (inactive)
O=C(N[C@@H](Cc1ccccc1)C(=O)O)c1cc(-c2ccc(F)cc2)no1 (tested in a mixture with another compound)	-3% (inactive)
CCCCC(CC)CN1C(=O)C(c2ccccc2)(c2ccccc2)N=C1N (stereo not given)	4% (inactive)
O=C(Nc1ccccc1)N(Cc1cccc(-c2ccc(CNCCc3ccccc3)cc2)c1)C1CCN(Cc2ccccc2)CC1	3% (inactive)
CCNc1cc(C(=O)N[C@@H](Cc2ccccc2)[C@H](O)CNC(C)(C)CCCC(C)C)cc(N2CCCCS2(=O)=O)c1	2% (inactive)
COc1cc(C)nc2ccc(NC(=O)Nc3ccc4nc(C)cc(OC)c4c3)cc12	-7% (inactive)
COc1ccc(CNC(=O)C2Cc3ccccc3CN2Cc2ccc3ccccc3c2)cc1 (stereo not given)	-8% (inactive)
O=C(/C=C/c1ccc2ccccc2c1)NCCCCCN1CCC(c2c[nH]c3ccccc23)CC1	6% (inactive)
O=C(N[C@@H](Cc1ccccc1)C(=O)NC1CCCc2ccccc21)c1ccc(O)c(-c2ccc(Cl)c(Cl)c2)c1 (stereo not given in full)	-8% (inactive)
COc1cc(Nc2nc(N)n(C(=O)c3ccc4c(c3)OCO4)n2)cc(OC)c1OC	1% (inactive)
CC(C)CCNc1nc(NCCc2ccccc2)c2cc(O)ccc2n1	7% (inactive)
COc1cccc(CCc2nc3c(N4CCC(Cc5ccccc5)CC4)cccc3n2CC2CNCCO2)c1 (stereo not given)	4% (inactive)
O=C(OCC1CCN(Cc2ccccc2)C1)c1ccc(Cl)cc1 (stereo not given)	3% (inactive)
Oc1ccc(CCNc2nc(NCCCOc3cc(CN4CCCCC4)ccc3F)nc(N3CCNCC3)n2)cc1	-1% (inactive)
Cc1noc(C)c1-c1cccc(CNCc2cccc(-c3cccc(-c4nc5ccc(C(F)(F)F)cc5[nH]4)c3)c2)c1	5% (inactive)
CC1CCCN1Cc1cccc(-c2ccc(C(=O)NCCOc3ccccc3)s2)c1 (stereo not given)	-3% (inactive)

Compound	inhibition
COc1cc(C(=O)NCCCN2CCN(c3cccc(Cl)c3)CC2)ccc1-c1cc2cc(Cl)c(Cl)cc2[nH]1	0% (inactive)
CCn1c(SCC(=O)Nc2cc(C(F)(F)F)ccc2Cl)nc2ccccc2c1=O	3% (inactive)
COc1ccc2nccc([C@@H](O)CN3CCC(NC(=O)Cc4cccc5c(Br)cccc45)CC3)c2c1	-3% (inactive)
CC(CN(C)C)C(=O)Nc1cccc(-c2cccc(-c3nc4ccccc4[nH]3)c2)c1 (stereo not given)	-5% (inactive)
Fc1cccc(COc2ccc(Nc3ncnc4sc(C#C[C@H]5CC[C@H](CNCC(F)(F)F)N5)cc34)cc2Cl)c1	-4% (inactive)
COc1cccc2c(NN=Cc3cccc(F)c3)ccnc12	5% (inactive)
CN1CCN(Cc2cc(NC(=O)c3ccc(-c4ccc(Cl)cc4Cl)cc3)ccc2-c2ccccc2)CC1	3% (inactive)
CCCCCCN(CCCCCC)CC(O)c1cc(-c2ccc(Cl)cc2)nc2c(C)cc(C)cc12 (stereo not given)	-2% (inactive)
Cc1cc(N)c2cc(NC(=O)c3cc(C(F)(F)F)cc(C(F)(F)F)c3)ccc2n1	5% (inactive)
O=C(Nc1ccc(Cl)cc1)c1ccc(S(=O)(=O)NCC2CCN(CC3CCCCC3)CC2)cc1	-2% (inactive)
COc1cccc(NC(=O)CSc2nc(-c3ccccc3Cl)ns2)c1	2% (inactive)
CC(C)c1ccc(S(=O)(=O)Nc2cccc(CCN3CCC(N4CCCCC4)CC3)c2)cc1	6% (inactive)
Cn1cnc2c(SCc3ccccc3OCc3ccccc3)ncnc21	-3% (inactive)
O=C(Nc1ccc(N2CCNCC2)nc1)c1oc(-c2ccccc2)nc1C(F)(F)F	0% (inactive)
CC(=O)Nc1nc(C(=O)Nc2ccc(-c3cccc(-c4nc5ccccc5[nH]4)c3)cc2)cs1	-10% (inactive)
Cc1ccc(S(=O)(=O)NC2CCN(CCNC(=O)Nc3cc(C)nc4ccccc34)C2)cc1 (stereo not given)	-3% (inactive)
O=C(Nc1ccc(-c2csc(-c3nc4ccccc4[nH]3)c2)cc1)Nc1ccsc1	-1% (inactive)
O=C(NC1CCCCCC1)C1CCCN(C(=O)c2ccc(O)c(-c3ccc(Cl)c(Cl)c3)c2)C1 (stereo not given)	-2% (inactive)
CCCNC(=O)CN1CN(c2ccccc2)C2(CCN(C(=O)c3ccc(C(C)(C)C)cc3)CC2)C1=O	0% (inactive)
N#Cc1ccc2[nH]cc(CN3CCC4(CC3)CN(CCNCc3ccccc3)C(=O)O4)c2c1	-1% (inactive)
